Compound activity (PubChem)
Most compounds without a hit are left out; they make up all but 21% or so of the library.
DRD3 agonist = qHTS of D3 Dopamine Receptor Agonist: qHTS; actives 0.58% (n = 410,000); max activation, %; D(3) dopamine receptor (Homo sapiens), P35462; D3R DiscoveRx beta-arrestin cells, luminescence, 90 min; in the data active means max activation above about 30%; further: 0% is about no effect
Target sequence (P35462 whole entry, looked up): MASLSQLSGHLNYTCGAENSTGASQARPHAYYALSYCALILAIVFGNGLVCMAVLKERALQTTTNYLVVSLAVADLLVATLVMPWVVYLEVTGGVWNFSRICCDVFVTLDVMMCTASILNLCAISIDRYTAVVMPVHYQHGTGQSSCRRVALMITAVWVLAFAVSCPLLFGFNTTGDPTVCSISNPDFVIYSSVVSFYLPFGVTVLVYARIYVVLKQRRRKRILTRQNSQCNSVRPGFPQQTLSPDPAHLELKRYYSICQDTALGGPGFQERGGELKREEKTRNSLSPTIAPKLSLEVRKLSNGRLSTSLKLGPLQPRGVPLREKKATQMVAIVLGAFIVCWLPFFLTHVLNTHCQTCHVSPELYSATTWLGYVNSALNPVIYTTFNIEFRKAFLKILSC
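Agonist mode: compounds and dopamine controls were applied to plated cells for 90 min at 37 degrees C after an overnight attachment at 1500 cells/well. Luminescent read-out followed 30 - 60 minutes at room temperature with DiscoveRx detection reagent.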
ClpP mod = qHTS Assay for Activators of ClpP; Potency, µM (top dose mostly 57.5 µM), inactives show top-dose activity change, negative = active; actives 1.9% (n = 340,000); ATP-dependent Clp protease proteolytic subunit (Bacillus subtilis (strain 168)), P80244; purified B. subtilis ClpP, FRET peptide cleavage, 20 min; active means well fitted falling curve with a large enough effect; inconclusive means small, poorly fitted or top-dose-only effect; inactive means no such curve, though single readings can be large or run the other way; further: potency means the concentration at half of the fitted maximal effect; the source files actives as falling curves though it sought activators and does not explain the sign; nearly all actives have a fitted effect of over 65% in size
Target sequence (P80244 whole entry, looked up): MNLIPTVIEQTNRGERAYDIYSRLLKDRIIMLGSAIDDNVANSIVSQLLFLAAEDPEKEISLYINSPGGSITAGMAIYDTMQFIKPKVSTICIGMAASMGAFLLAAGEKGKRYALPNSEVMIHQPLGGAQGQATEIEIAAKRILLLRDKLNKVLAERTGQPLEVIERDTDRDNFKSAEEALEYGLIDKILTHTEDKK
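ClpP 10 microg/mL final, pH 8 Tris/KCl buffer with BSA, glycerol, Tween-20; compound pinned in; FRET-FV substrate; RT 20 min; Ex320/Em430; ΔFRET vs ADEP 5.8 microM, DMSO, no enzyme.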
TDP1 cell CPT = qHTS for Inhibitors of human tyrosyl-DNA phosphodiesterase 1 (TDP1): qHTS in cells in presence of CPT; chicken DT40 Tdp1-/-;hTDP1 cells + 20 nM CPT, ATP luminescence, 48 h; Potency, µM (top dose mostly 46.2 µM), inactives show at the top dose activity change, negative = growth inhibition, hits mostly inhibitors; actives 12% (n = 420,000); AID 686979, 2013; further: potency means the concentration at half of the fitted maximal effect; on the % scale 0 is the no-effect control and ±100 the full control effect; nearly all actives have a fitted effect of over 55% in size
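Chicken DT40 Tdp1-/- cells stably complemented with human TDP1 were seeded at 400 cells/well in medium containing 20 nM camptothecin, exposed to pin-transferred compounds, and grown at 37 °C for at least 48 hr. Viability was read as ATP luminescence.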
D3 antag = qHTS of D3 Dopamine Receptor Antagonist: qHTS | D(3) dopamine receptor (Homo sapiens), P35462 | actives 2.5% (n = 360,000) | AID 652054, 2013 | max response, negative = inhibition, % | D3R cells, DiscoveRx beta-arrestin luminescence, antagonist mode; hits give low values; in the data active means max response below about -50%; inconclusive means no clear call, values can overlap the other calls; further: on the % scale 0 is the no-effect control and ±100 the full control effect
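Cells expressing the human receptor were seeded at 1500 cells/well, incubated overnight at 37 degrees C in 5% CO2, then exposed to library compounds with dopamine controls for 90 minutes at 37 degrees C before luminescent detection.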
IL1B secr inh = qHTS for Inhibitors of Inflammasome Signaling: IL-1-beta AlphaLISA Primary Screen | THP-1 LPS/ATP IL-1B secretion, AlphaLISA, 16 h; hits give low values | activity change, % at 57.5 µM | actives 4.7% (n = 360,000) | AID 743279, 2014; in the data active means activity change below about -50%; inconclusive means mostly about -30% to -49%; further: on the % scale 0 is the no-effect control and ±100 the full control effect
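THP-1 cells pretreated 1 hr with compounds (up to 57.5 uM final), then stimulated with LPS (250 ng/mL final) plus ATP (1.25 mM final); secreted IL-1B measured by AlphaLISA after 16 hr, decreased signal indicating inhibition.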
DT40 TDP1 no CPT = qHTS for Inhibitors of human tyrosyl-DNA phosphodiesterase 1 (TDP1): qHTS in cells in absence of CPT | DT40 Tdp1-/- hTDP1 cells, no CPT, ATP luminescence, 48 h | Potency, µM (doses to about 46.2 µM), for inactives: at the highest dose activity change, negative = growth inhibition, most hits filed as inhibitors | actives 15% (n = 420,000) | AID 686978, 2013; further: potency means the concentration at half of the fitted maximal effect; on the % scale 0 is the no-effect control and ±100 the full control effect; nearly all actives have a fitted effect of over 55% in size
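Compound effects on proliferation are scored in DT40 Tdp1-/-;hTDP1 cells in the absence of CPT. ATP levels (CellTiter-Glo luminescence) are recorded after a ≥48 hr, 37 °C incubation.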
Starred values were filed as active, the others as inactive; ? = inconclusive; / = no result given; [ ] = another dose, or the depositor's remark. Unless noted, the call rests on the fitted dose curve; in most records, active means well fitted inhibition curve with a large enough effect; inconclusive means small, poorly fitted or top-dose-only effect; inactive means flat fitted curve, though single readings scatter.

SMILES	DRD3 agonist	ClpP mod	TDP1 cell CPT	D3 antag	IL1B secr inh	DT40 TDP1 no CPT
O=C(CSc1nnc(NC(=O)c2ccco2)s1)Nc1ccc2c(c1)OCCO2	4.3	/	-15.8%	-20.4	2.1	-13.9%
CCN1C(=O)c2cccc3c(S(=O)(=O)NCC4CCCO4)ccc1c23 (configuration not stated)	4.8	-12.0%	-25.0%	-16.6	-6.4	?
O=c1c(O)c(-c2ccc(O)cc2)oc2cc(O)ccc12	/	/	26.6µM*	/	/	29.9µM*
COc1ccc(CCNC(=O)c2ccc3c(Cl)c4c(nc3c2)CCCC4)cc1OC	-3.3	27.6%	14.6µM*	/	/	4.11µM*
Cn1cccc1C(=O)N1CCC2(CC1)CN(c1ccncc1)C2	/	/	-21.0%	/	/	?
Cc1ccc(-n2nc(C)c3c(C(=O)NCc4ccc(F)cc4)cc(C)nc32)cc1	10.0	148.7%	-3.8%	/	/	?
O=C(Nc1nnc(COc2ccc(Cl)cc2)s1)c1ccco1	3.8	1.4%	29.1µM*	-1.6	?	?
CC1(C)CC(N2CCN(c3ccccc3)CC2)=CC(=[N+]2CCCC2)C1	0.4	-0.1%	0.184µM*	-23.0	-101.6*	0.231µM*
COc1ccc(OC)c(NC(=O)c2sc3nc4c(cc3c2N)CCCCCC4)c1	5.2	?	?	/	/	?
CCOC(=O)N1CCC(NC(=O)c2cc(C(=O)Nc3cccc(C(F)(F)F)c3)ccc2CO)CC1	3.1	-1.0%	5.17µM*	6.3	23.4	3.26µM*
COCCNC(=O)CSc1n[nH]c(=O)n1CCc1ccccc1	3.8	-2.5%	4.5%	11.6	60.7	-0.5%
COc1ccc(Cl)cc1NC(=O)COC(=O)C1CC(=O)N(Cc2ccccc2)C1 (configuration not stated)	2.0	-1.6%	-21.2%	-1.5	23.1	-29.8%
Cc1c(C(=O)NCc2ccc3c(c2)OCO3)oc2ccc(S(=O)(=O)N3CCC(C)CC3)cc12	-8.3	-23.1%	14.6µM*	7.2	78.2	14.6µM*
C(=N\Nc1ncnc2sc3c(c12)CCC3)/c1ccncc1	0.6	-11.8%	?	1.0	-0.1	?
COc1cc(C#Cc2c(-c3cncn3C)n(C)c3ccc(-c4cnc(OC)nc4)cc23)cc(OC)c1	9.3	4.8%	16.4µM*	68.5	-58.3*	?
COc1cc(CN2CCN(Cc3c[nH]c4ccccc34)CC2CCO)cc(OC)c1 (configuration not stated)	-10.4	0.2%	13µM*	0.5	-23.0	?
C1CC(=NN=C2CCSCC2)CCS1	25.8	/	9.7%	0.0	-13.6	-15.0%
Cc1cc(C)cc(NC(=O)C2CCN(S(=O)(=O)c3c(C)noc3/C=C/c3ccco3)CC2)c1	-21.9	-2.6%	23.1µM*	/	/	14.6µM*
O=C(Nc1cccc(F)c1)c1ccccc1	1.7	-0.2%	-29.0%	14.9	-11.7	-0.5%
COc1ccc(C(=O)N2CCOc3ccc(CN4CCN(c5ccccn5)CC4)cc3C2)o1	/	/	3.6%[9.04 µM]	/	/	-21.9%
O=C(CSc1nc(=O)n(Cc2cccnc2)c2c1CCC2)Nc1cccc(Cl)c1	4.3	-5.3%	-26.2%	/	/	?
COc1ccc(CN2CCN(Cc3c[nH]c4ccccc34)CC2CCO)c(F)c1 (configuration not stated)	-10.5	-1.4%	4.61µM*	-0.4	?	8.2µM*
Cc1cccc(C(=O)N[C@H](C(=O)Nc2nc(C)cs2)C(C)C)c1	2.8	0.5%	8.2µM*	4.6	10.2	7.31µM*
O=C(CC(=O)c1ccccc1)CS(=O)(=O)c1ccccc1	1.4	/	?	4.2	-3.9	?
S=C(Nc1ccc(Cl)cc1)NC1CC2CCC(C1)N2Cc1ccccc1 (configuration not stated)	-14.2	/	23.1µM*	-76.0*	-98.2*	16.4µM*
SMILES	DRD3 agonist	ClpP mod	TDP1 cell CPT	D3 antag	IL1B secr inh	DT40 TDP1 no CPT
CC1CC(C)(C)N(C(=O)CN2C(=O)CCC2=O)c2ccccc21 (configuration not stated)	-3.1	/	14.6%	-6.5	3.4	-28.5%
O=C(c1ccc(Cn2c(=S)[nH]c3cc4c(cc3c2=O)OCO4)cc1)N1CCN(c2ccccc2)CC1	-13.8	/	?	-4.6	-3.2	23.1µM*
CCOC(=O)c1c(C)nc2sc(C(=O)Nc3ccccc3)c(N)c2c1-c1ccc(OC)cc1	8.3	-19.6%	?	67.6	-5.1	14.6µM*
CC/C(=N\NC(=O)c1ccc(CN(C)S(=O)(=O)c2ccc(C)cc2)cc1)c1ccc(OC(F)F)cc1	-1.6	-1.1%	?	-20.7	-15.5	20.6µM*
O=C(Nc1ccc(Cl)cc1)c1nc[nH]c1C(=O)NCCN(CCNC(=O)c1[nH]cnc1C(=O)Nc1ccc(Cl)cc1)CCNC(=O)c1[nH]cnc1C(=O)Nc1ccc(Cl)cc1	-18.1	?	?	21.2	-21.8	?
O=C(CCl)N1c2ccccc2Sc2c1ccc1ccccc21	-3.7	-1.2%	3.66µM*	?	-102.2*	5.8µM*
CCCN(Cc1cc2cc(OC)ccc2[nH]c1=O)C(=O)c1ccco1	-1.1	/	29.1µM*	-16.7	3.7	16.4µM*
CCCCC(C)(C)[C@H](O)/C=C/[C@H]1[C@H](O)CC(=O)[C@@H]1C/C=C\CCCC(=O)O	/	/	-3.9%[4.12 µM]	/	/	-10.4%[4.12 µM]
COc1ccc(OC)c(-c2csc(NC(=O)CSc3ccc([N+](=O)[O-])cc3)n2)c1	0.1	/	?	0.5	-68.5*	16.4µM*
CCCn1c(=O)c2c(C(=O)OCC)cc(-c3ccco3)nc2n(CCC)c1=O	7.3	12.6µM*	-0.1%	12.3	-5.5	-17.1%
Cn1c(SCc2nc(-c3ccccc3)no2)nnc1-c1cccs1	32.3*	-0.2%	-21.8%	11.1	2.8	2.3%
Cc1cccc(CCNC(=O)C2CCC(=O)N(Cc3ccccc3F)C2)n1 (configuration not stated)	3.6	-1.9%	-0.6%	10.9	24.5	-28.8%
COc1ccc(CCNc2nc(-c3ccco3)cc(C(F)(F)F)n2)cc1OC	2.0	-12.3%	?	16.1	-7.6	?
